# Shown are actives, neighbours in structure and some others; about 12% of the full set was active somewhere.
# HP1b binding inh: HTS for Inhibitors of HP1-beta Chromodomain Interactions with Methylated Histone Tails; Chromobox protein homolog 1 (Homo sapiens), P83916; AlphaScreen HP1-beta / biotin-H3K9me3 peptide binding; Potency, µM (titrated, usually from 114 µM), for inactives: at the top dose activity change, negative = inhibition, actives largely listed as inhibitors; hit rate 0.56% among 390,000; AID 540317, 2011; also: potency is read from the fitted curve at half-maximal effect; nearly all actives have a fitted effect of over 70% in size
#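 Compound inhibition of the preformed complex between 50 nM HP1-beta and 50 nM biotinylated H3K9me3 peptide was read by AlphaScreen. Buffer was PBS pH 7.4 with 0.01% Tween-20. Incubations ran 30 min at room temperature, with 10 ug/mL donor/acceptor beads.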
# PI5P4Ka inh: qHTS for Inhibitors of phosphatidylinositol 5-phosphate 4-kinase (PI5P4K) | PI5P4Kalpha enzyme, ADP-Glo luminescence, 60 min; hits give low values | max response, % | hit rate 1.2% among 330,000 | AID 652105, 2013; active = max response of -50% or lower; inconclusive = between -30% and -50%; inactive = -30% or higher; also: value at the top dose of about 77 µM; % is scaled to controls: 0 for no effect and ±100 for the full control effect
# Target sequence (P48426 whole entry, looked up): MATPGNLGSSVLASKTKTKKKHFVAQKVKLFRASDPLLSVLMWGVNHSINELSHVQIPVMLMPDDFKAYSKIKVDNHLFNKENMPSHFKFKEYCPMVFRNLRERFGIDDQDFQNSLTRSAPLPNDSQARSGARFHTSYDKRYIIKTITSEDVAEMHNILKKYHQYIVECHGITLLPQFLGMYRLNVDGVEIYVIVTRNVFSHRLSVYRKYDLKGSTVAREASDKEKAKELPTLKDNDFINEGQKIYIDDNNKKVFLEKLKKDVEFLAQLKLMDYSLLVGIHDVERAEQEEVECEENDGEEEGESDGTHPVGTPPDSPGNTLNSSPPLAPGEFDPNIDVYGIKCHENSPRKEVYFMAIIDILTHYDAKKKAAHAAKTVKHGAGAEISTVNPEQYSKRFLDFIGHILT
#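 Luminescence from ADP-Glo served as readout of PI5P4Kalpha activity in a qHTS format. Reaction: enzyme, substrate, compound, ATP at 5 microM final, 60 min at RT.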
# PLK1 PBD inh: qHTS for Inhibitors of PLK1-PDB (polo-like kinase 1 - polo-box domain): Primary Screen | Plk1 PBD binding of FITC phosphopeptide, fluorescence polarization | Potency, µM, for the others: max response, negative = inhibition, usual class: inhibitors | hit rate 2.8% among 360,000 | AID 720504, 2013; also: potency is read from the fitted curve at half-maximal effect; series mostly up to about 57 µM; % is scaled to controls: 0 for no effect and ±100 for the full control effect; nearly all actives have a fitted effect of over 65% in size
# JMJD2A Tudor inh: qHTS Assay for Inhibitors of JMJD2A-Tudor Domain; hit rate 4.4% among 390,000; AID 504339, 2011; Lysine-specific demethylase 4A (Homo sapiens), O75164; AlphaScreen JMJD2A-Tudor / H3K4me3 peptide binding; Potency, µM (highest dose often 114 µM), inactives show at the highest dose activity change, negative = inhibition, most hits filed as inhibitors; also: potency is read from the fitted curve at half-maximal effect; % is scaled to controls: 0 for no effect and ±100 for the full control effect; nearly all actives have a fitted effect of over 50% in size
# G9a block: qHTS Assay for Inhibitors of Histone Lysine Methyltransferase G9a; Histone-lysine N-methyltransferase EHMT2 (Homo sapiens), Q96KQ7; G9a H3K9 monomethylation, AlphaScreen, 2 h; Potency, µM (titrated, usually from 102 µM), for the others: at the top dose activity, negative = inhibition, usual class: inhibitors; hit rate 8.8% among 350,000; AID 504332, 2011; also: potency is read from the fitted curve at half-maximal effect; % is scaled to controls: 0 for no effect and ±100 for the full control effect; nearly all actives have a fitted effect of over 75% in size
# Target sequence (Q96KQ7 913-1193 limits assumed): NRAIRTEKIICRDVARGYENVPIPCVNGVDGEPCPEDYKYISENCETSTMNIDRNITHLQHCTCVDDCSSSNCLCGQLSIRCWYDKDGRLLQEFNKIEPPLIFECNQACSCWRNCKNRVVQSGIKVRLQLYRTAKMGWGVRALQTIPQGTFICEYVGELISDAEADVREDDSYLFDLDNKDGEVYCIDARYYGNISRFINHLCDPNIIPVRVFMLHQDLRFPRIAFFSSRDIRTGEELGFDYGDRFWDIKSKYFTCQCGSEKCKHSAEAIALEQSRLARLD
#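 Enzyme 20 nM + cpd, 15 min RT; add b-H3K9 pep 500 nM / SAM 20 uM; 2 h RT; anti-H3K9me1 Ab 0.5 ug/mL + SA donor / anti-rabbit acceptor beads 20 ug/mL each, 10 min; AlphaScreen read.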
# BAZ2B inh: qHTS Assay for Inhibitors of BAZ2B. Bromodomain adjacent to zinc finger domain protein 2B (Homo sapiens), Q9UIF8. AlphaScreen BAZ2B-H3K14Ac peptide displacement. Potency, µM (doses to about 114 µM), without a hit: top-dose activity change, negative = inhibition, hits mostly inhibitors. hit rate 4.4% among 360,000. AID 504333, 2011; also: potency is read from the fitted curve at half-maximal effect; % is scaled to controls: 0 for no effect and ±100 for the full control effect; nearly all actives have a fitted effect of over 60% in size
#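 AlphaScreen displacement: compounds (up to 110uM) incubated 30 min at room temperature with a preformed 50 nM BAZ2B/50 nM biotinylated H3K14Ac peptide complex in PBS pH 7.4 with Tween-20. Donor and acceptor beads at 10 ug/mL final added, 20 min light-protected before reading.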
# * hit, by the source's call; ? = inconclusive; nt = no result given; ! = repeats disagree; [ ] = another dose, or the depositor's remark. Unless noted, calls follow the shape of the dose curve; as a rule, active = well fitted curve in the direction sought with a large enough effect; inconclusive = small, poorly fitted or top-dose-only effect, or another doubt; inactive = no such curve, though single readings can be large; an effect the other way counts as inactive or inconclusive.
SMILES,HP1b binding inh,PI5P4Ka inh,PLK1 PBD inh,JMJD2A Tudor inh,G9a block,BAZ2B inh
CC(C)CCOc1ccc(C2(C)NC(=O)NC2=O)cc1 (configuration not stated),23%,-1,-3%,-11%,-1%,-23%
COc1ccc(Br)cc1CNC(=O)CN1C(=O)C(c2ccccc2)Oc2cccnc21 (configuration not stated),50%,-16,-7%,-24%,20%,50µM*
CCc1ccc(NC(=O)C2CCCN2S(=O)(=O)c2ccc3c(c2)C(C)(C)C(=O)N3C)cc1 (configuration not stated),25%,2,0%,2%,nt,10%
Cc1noc(C)c1C(=O)Nc1ccc(N(C)C)cc1,20%,-2,-4%,-28%,?,-13%
CCN(c1ccc(NC(=O)c2ccc(N3CCCC3=O)cc2)cc1)C(C)C,-2%,?,-1%,-16%,3.5µM*,-25%
O=C(c1ccc(Br)o1)N1N=C(c2ccc(Cl)cc2)CC1c1ccco1 (configuration not stated),?,?,-26%,?,50µM*,?
Clc1cccc(OCCCCN2CCCCC2)c1,?,4,-14%,22µM*,?,56µM*
Cc1ccc(-c2nc3ccccc3[nH]2)cc1NC(=O)c1ccc2c(c1)OCO2,2%,nt,-7%,-17%,?,-13%
CC(C)N1C(=O)/C(=C\c2nc3ccccc3c(=O)[nH]2)c2ccccc21,?,-21,-18%,?,25µM*,32µM*
O=C(COC(=O)/C=C/c1ccc(OC(F)F)cc1)NCCN1C(=O)CSC1=O,4%,0,?,-31%,-3%,nt
CCN1CCN(CCCOc2ccccc2-c2ccccc2)CC1,-5%,-2,-13%,22µM*,nt,28µM*
CCCCNC(=O)CC1Nc2cc(C)c(C)cc2NC1=O (configuration not stated),16%,nt,nt,-21%,-37%[59 µM],-14%
COc1cccc(/C=C2\SC(=O)N(CCC(=O)N3CCC(C(=O)O)CC3)C2=O)c1,40%,4,-6%,-12%,71µM*,?
Cc1c(P(=S)(c2ccccc2)c2ccccc2)c2ccccc2n1C/C=C/c1ccccc1,nt,nt,nt,-2%,nt,nt
CCc1ccccc1S(=O)(=O)Cc1ccc(C(=O)N2CCN(c3ccccn3)CC2)o1,66%,-5,-3%,-7%,79µM*,-3%
CN(C)C(=O)c1ccc(-c2cncnc2NCc2cccnc2)cc1,nt,nt,nt,nt,8%[0.501 µM],nt
N#C/C(=C(/O)CN1CCOCC1)c1nc(-c2ccccc2)cs1,13%,nt,-9%,?,-20%[59 µM],?
Cc1cc(SCNC(=O)c2ccccc2)nc(C(C)C)n1,30%,-9,24µM*,9%,32µM*,-7%
C#CCOCCOCCOCCNc1nc(N2CCN(C(=O)C([C@@H](C)CC)n3cc(C(N)CO)nn3)CC2)nc(N2CCN(C(=O)C([C@@H](C)CC)n3cc(C(N)COC(=O)C(F)(F)F)nn3)CC2)n1 (some centres not stated),21%,-3,-7%,79µM*,nt,nt
COc1cc(N)c2ncccc2c1OC,-11%,-2,-11%,-28%,nt,nt
Cc1ccc(S(=O)(=O)Nc2ccc(Nc3nccn4c(-c5cccc(OC(F)(F)F)c5)cnc34)cc2)cc1,nt,4,-2%,nt,nt,nt
CCOc1ccc(/C=N/n2c(C)nc3ccccc3c2=O)cc1,57%,0,-7%,-15%,-33%[2.33 µM],-2%
COCCCn1c(-c2ccccc2Cl)n[nH]c1=S,22%,-3,-1%,7.9µM*,2.2µM*,-1%
CCNc1nc(NCC)nc(OCCOC(C)=O)n1,18%,7,-11%,-15%,27%[59 µM],36%
O=C(NCc1ccc(F)cc1)c1ccc2c(c1)nnn2C1CCCC1,42%,nt,nt,?,-5%[59 µM],4%
SMILES,HP1b binding inh,PI5P4Ka inh,PLK1 PBD inh,JMJD2A Tudor inh,G9a block,BAZ2B inh
Cc1nnc(NC(=O)C(C)Sc2nnc(-c3ccco3)n2C)s1 (configuration not stated),-7%,-4,-22%,-15%,10%[59 µM],2%
COc1ccc(-c2nnc(SC)nc2-c2ccc(OC)c([N+](=O)[O-])c2)cc1[N+](=O)[O-],?,-16,-20%,2.5µM*,nt,nt
COc1ccc(NC(=O)C(Cl)=C(Cl)Cl)cn1,24%,0,1%,-2%,25%,5%
CN(C)c1ccc(CNC(=O)c2ccc3c(c2)N(C)C(=O)C2CCCCN32)cc1 (configuration not stated),-2%[57 µM],nt,nt,45µM*,18µM*,45µM*
CCN(CC)c1cc(C)c2cc(NC(=O)c3ccc(Br)o3)ccc2n1,-26%,nt,-2%,?,56µM*,?
CCN1CCN(c2ccc(S(=O)(=O)N3CCOCC3)cc2N)CC1,24%,6,-2%,0%,nt,nt
Cc1ccc(C(=O)Nc2ccccc2C(=O)O)cc1NC(=O)COc1c(C)cccc1C,31%,-24,-14%,-7%,25%[12.7 µM],79µM*
Cc1ccc(NC(=S)NC(=O)C2CCCC2)cc1C,54%,-2,-18%,6%,35µM*,-8%
COc1ccc(-c2ccccc2C2C3C=CCCC3(C)C(=O)N2Cc2ccccc2)cc1 (configuration not stated),27%,nt,nt,-19%,nt,nt

# Screening data deposited in PubChem by National Center for Advancing Translational Sciences (NCATS).
